How the values were obtained:
Experiment in all cases: PBM binding z-score (relative to random genomic background probes); higher = stronger binding; sequences stand for … in GC…GCGATTGACAGCGTAGAATGAAGG
[1] = test system: FXR:RXRa (NR concentration 270 nM, RXRa partner concentration 90 nM)
Method in brief: (§1)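 Each nuclear receptor dimer, without ligand, was incubated for 1 h on custom Agilent 4×180K protein-binding microarrays. Binding was detected with antibodies against each partner (one per run), and scanned fluorescence was regression-normalized. The binding z-scores are referenced to random human genomic background probes.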

[2] = test system: LXRa:RXRa (NR concentration 270 nM, RXRa partner concentration 90 nM)
Method in brief: as §1

[3] = test system: LXRa homodimer (NR concentration 270 nM)
Method in brief: as §1

[4] = test system: LXRb:RXRa (NR concentration 270 nM, RXRa partner concentration 90 nM)
Method in brief: as §1

[5] = test system: LXRb homodimer (NR concentration 270 nM)
Method in brief: as §1

[6] = test system: PPARa:RXRa (NR concentration 270 nM, RXRa partner concentration 90 nM)
Method in brief: as §1

[7] = test system: PPARg:RXRa (NR concentration 180 nM, RXRa partner concentration 90 nM)
Method in brief: as §1

[8] = test system: PPARg:RXRa 270nM:90nM, anti-RXR (NR concentration 270 nM, RXRa partner concentration 90 nM)
Method in brief: as §1

[9] = test system: PPARg:RXRa 30nM:10nM, anti-RXR (NR concentration 30 nM, RXRa partner concentration 10 nM)
Method in brief: as §1

[10] = test system: PPARg:RXRa 90nM:30nM, anti-RXR (NR concentration 90 nM, RXRa partner concentration 30 nM)
Method in brief: as §1

[11] = test system: PPARg:RXRa DBDmut IVT, anti-RXR (DBD mutation: RXRa K156A/R161A, NR concentration 270 nM, RXRa partner concentration 90 nM)
Method in brief: as §1

[12] = test system: PPARg:RXRa IVT, anti-PPARg (NR concentration 270 nM, RXRa partner concentration 90 nM)
Method in brief: as §1

[13] = test system: PPARg DBDmut:RXRa IVT, anti-PPARg (DBD mutation: PPARg1 K132A/R137A, NR concentration 270 nM, RXRa partner concentration 90 nM)
Method in brief: as §1

[14] = test system: PPARg DBDmut IVT, anti-PPARg (DBD mutation: PPARg1 K132A/R137A, NR concentration 270 nM)
Method in brief: as §1

[15] = test system: PPARg homodimer (NR concentration 180 nM)
Method in brief: as §1

[16] = test system: PXR:RXRa (NR concentration 270 nM, RXRa partner concentration 90 nM)
Method in brief: as §1

[17] = test system: PXR homodimer (NR concentration 270 nM)
Method in brief: as §1

[18] = test system: RARa:RXR (NR concentration 270 nM, RXRa partner concentration 90 nM)
Method in brief: as §1

[19] = test system: RARa homodimer (NR concentration 270 nM)
Method in brief: as §1

[20] = test system: RARb:RXRa (NR concentration 270 nM, RXRa partner concentration 90 nM)
Method in brief: as §1

Sequence | PBM binding z-score [1] | PBM binding z-score [2] | PBM binding z-score [3] | PBM binding z-score [4] | PBM binding z-score [5] | PBM binding z-score [6] | PBM binding z-score [7] | PBM binding z-score [8] | PBM binding z-score [9] | PBM binding z-score [10] | PBM binding z-score [11] | PBM binding z-score [12] | PBM binding z-score [13] | PBM binding z-score [14] | PBM binding z-score [15] | PBM binding z-score [16] | PBM binding z-score [17] | PBM binding z-score [18] | PBM binding z-score [19] | PBM binding z-score [20]
ACTTACGGGTCAACGAGGTTATAGAACGCGTATA | 6.52 | 5.29 | 0.693 | 4.56 | 0.433 | 5.87 | 5.23 | 5.55 | 2.2 | 4.21 | 3.53 | 4.42 | 1.71 | 1.43 | 1.66 | 5.08 | 2.8 | 4.99 | 0.996 | 4.35
CCGAGTAGGTTATGGGGCGTTCAGGCAACGGTGA | 0.244 | 0.548 | -0.0765 | 0.47 | -0.285 | 1.67 | 2.44 | 3.87 | 1.97 | 3.39 | 2.68 | 2.65 | -0.225 | -0.53 | 0.696 | -0.0536 | -0.251 | 0.233 | -0.0281 | 0.904
CCGACTGGGGCAAGGATACCATAACGCACAGCCA | -0.419 | -0.243 | -0.0407 | -0.588 | -1.01 | 0.158 | 1.6 | 1.16 | -0.149 | 0.515 | 2.53 | 2.44 | -1.12 | -0.391 | 0.238 | -0.678 | -0.593 | -0.387 | 0.23 | 0.558
ATAGCAAGGTGATCGTGAGGTCGTTGATACTAAC | 1.34 | 0.986 | 0.104 | 0.673 | -0.808 | 1.47 | 0.359 | 0.22 | 0.0107 | -0.0753 | 0.118 | 0.727 | 0.619 | 0.253 | 0.565 | 2.62 | 0.543 | 1.98 | -0.0537 | 1.16
CCTAGTTGGTAAGGAGGTCACACACCGGATATGA | 3.14 | 3.17 | 1.87 | 3.13 | 0.74 | 4.19 | 3.16 | 3.39 | 1.34 | 2.68 | 1.63 | 4.06 | 0.9 | 0.468 | 2.82 | 3.83 | 1.4 | 4.14 | 1.52 | 3.04
ATCCAAAGGTCGACGAGGTGAGTATACACCGTTT | 5.35 | 3.7 | 0.198 | 3.13 | 0.235 | 4.5 | 4.29 | 4.16 | 1.4 | 3.03 | 0.48 | 2.51 | 0.787 | 0.209 | 1.99 | 3.05 | 0.52 | 3.62 | 0.92 | 4.07
AGTCAAAGTTCATCTAGTTAACGTAAGATATGCT | 6.78 | 6.1 | 5.42 | 3.68 | 2.06 | 4.77 | 6.49 | 5.96 | 3.55 | 5.46 | 0.113 | 2.78 | 1.61 | 1.25 | 3.6 | 5.26 | 9.11 | 3.45 | 2.15 | 4.85

From the supplement of paper PMC6555819
